This is one part of the list. Inconclusive results are not listed. Calls of active or inactive are those of the source. How the source made its calls: active means clear falling dose curves in both reporters; inconclusive means both reporters move, but less clearly or upward; inactive means either reporter flat; the % is the FLuc reporter signal.
Potency means the concentration at half of the fitted maximal effect.

A short description of this test: Cell-based coincidence reporter assay to measure PMP22 gene transcription in S16 Pmp22-F2sN cells - Confirmatory screen (AID 1508646). To be noted: S16 Schwann cells Pmp22-F2sN, dual luciferase, 24 h; series mostly up to 57.5 µM. The text has this: Assay Provider: Jim Inglese Ph.D. National Center for Advancing Translational Science, National Institutes of Health, Rockville, MD CMT is a heterogeneous group of neurological disorders that affect approximately 1 in 2,500 people. In particular, the most common form of CMT, CMT1A is genetically linked to the duplication of the PMP22 gene which leads to Schwann cell overexpression, thus manifesting itself as a typical case of dose-sensitive diseases. To identify small molecule compounds that can mediate the expression of PMP22 we developed a phenotypic assay screening strategy by utilizing genome editing techniques to construct Schwann cell lines containing novel reporter technology to monitor the transcriptional or translational regulation of PMP22. For high sensitivity we use a bioluminescent reporter system embedded in the 3' UTR of the PMP22 gene (S16(c9) Pmp22-F2sN) to identify compounds that inhibit gene expression. […] We can further discriminate the effect of all transcriptionally active molecules on PMP22 translation or stability with an assay that incorporates a short NLuc peptide (HiBiT) at the C-terminus of expressed PMP22 (S16(f8) PMP22-HiBiT) allowing alpha complementation and luminescence detection of membrane-associated PMP22 protein. These assays were screened against the NCATS Sytravon Library Collection. Miniaturization of these assays to 1536-well plate format for quantitative high throughput screening (qHTS) yielded rich data sets immediately from the qHTS assay (S16(c9) Pmp22-F2sN), when compared with data from a cell viability assay (Cell TiterGlo) to identify compounds that decreased the output signals through cellular toxicity to streamline the selection process of actives for subsequent characterization using the HiBiT assay (S16(f8) PMP22-HiBiT).
Cell-based coincidence reporter assay to measure PMP22 gene transcription in S16 Pmp22-F2sN cells PROTOCOL TABLE (format as described by Inglese J, Shamu CE and Guy RK. 2007) SEQUENCE No. (e.g., 1, 2, 3, etc.); PARAMETER (e.g., Cells, Incubation, Reagent, etc.); VALUE and DESCRIPTION. 1. Cells. Add 500-1,000 cells in 4 uL in growth media (DMEM High Glucose, No Phenol Red media + 10% heat-inactivated FBS + 1% Pen/Strep supplemented media) per well into Greiner 1536-well white/solid bottom high base, TC-treated plates. 2. Compounds. Library compounds and controls added at 23nL per well, transferred by Pin Tool. 3. Incubation. Incubate plates at 37C, 5% CO2, 95% RH for 24 h. 4. Reagent. Add 3.5uL Nano-Glo Dual-Luciferase Reporter Assay System reagent 1: Lysis and FLuc reagent per well of Greiner 1536-well plates. 5. Incubation. Incubate plates at room temperature for 10 min., protect from light. 6. Detector. FLuc luminescence measured using CCD-based camera (Viewlux). 7. Reagent. Add 3.5uL Nano-Glo Dual-Luciferase Reporter Assay System reagent 2: Stop&Glo reagent per well of Greiner 1536-well plates. 8. Incubation. Incubate plates at room temperature for 10 min., protect from light. 9. Detector. NLuc luminescence measured using CCD-based camera (Viewlux). NOTES (numbers refer to Sequence numbers above; values are from representative experiments) 6. Luminescence Read #1 (FLuc): Clear filter; Exposure = 10 sec, Gain = High, Speed = Slow, Binning = 2X 9. Luminescence Read #2 (NLuc): Clear filter; Exposure = 1 sec, Gain = High, Speed = Slow, Binning = 2X REFERENCES: 1. Inglese J, Shamu CE and Guy RK, Reporting data from high throughput screening of small molecule libraries, Nature Chemical Biology, 2007, 3(8): 438-441. doi.org/10.1038/nchembio0807-438 2. Yasgar A, Shinn P, Jadhav A, Auld DS, Michael S, Zheng W, Austin CP, Inglese J and Simeonov A, Compound Management for Quantitative High-Throughput Screening. J. Assoc. Lab. Auto., 2008, 13: 79-89. doi: 10.1016/j.jala.2007.12.004
(In general: A reporter such as luciferase makes a cellular process visible.)
As to `O=C(c1ccc2c(c1)N(Cc1ccc(F)cc1)C(=O)c1ccccc1S2(=O)=O)N1CCN(c2ccccn2)CC1`, the Potency result was “inactive”.

With `CCc1ccc(NC(=O)CN2CCSc3ccc(S(=O)(=O)N4CCCC4)cc32)cc1`, the Potency result is “inactive”.

In the case of `Cc1ccc(NC(=O)c2nc(S(=O)(=O)Cc3cccc(C)c3)ncc2Cl)cc1`, the Potency is 13.1 µM (active).

As for `CCCS(=O)(=O)c1ncc(Cl)c(C(=O)Nc2scc(-c3ccccc3)c2C(=O)OCC)n1`, the Potency is 10.4 µM (active).

Consider `Cc1cc(F)ccc1NS(=O)(=O)c1ccc(-n2cccn2)cc1`, for which the Potency result is “inactive”.

For the compound `CCOc1ccc(NC(=O)c2c(NC(=O)Cc3ccccc3)sc3c2CCC(C)C3)cc1` (stereo unspecified), the Potency is 16.5 µM (active).

Take `CCCCOc1ccc(CN2C(=O)C(=O)c3cc(Br)cc(C)c32)cc1OC`: the Potency is 10.9 µM (active).

`O=C(CCS(=O)(=O)c1ccccc1)N(Cc1cccnc1)c1nc2c(F)cccc2s1`: the Potency is 12.3 µM (active).

For the compound `COc1cccc(NC(=O)CSC2=Nc3ccccc3C3=NC(CC(=O)NC4CCCCC4)C(=O)N23)c1` (stereo unspecified), the Potency entry is “inactive”.

Consider `Cc1cc(OCC(=O)NCC2(N(C)C)CCCCC2)cc(C)c1Cl`, for which the Potency entry is “inactive”.

As to `COc1ccccc1Nc1c2c(nc3ccc(NC(=O)/C=C/c4cc(OC)c(OC)c(OC)c4)cc13)CCCC2`, the Potency was 12.2 µM (active).

Regarding `Cc1ccccc1CNC(=O)CSc1nnc(C)c2c(C)n(-c3ccccc3)nc12`, the Potency was 16.3 µM (active).

`Cc1ccc(CCNC(=O)C2CCN(c3nnc(-n4cccc4CNc4ccc(C)cc4)s3)CC2)cc1`: the Potency is 15.1 µM (active).

For the compound `CCOC(=O)C1CCN(C(=O)CSc2c3c(nc4ccc(Cl)cc24)CCCC3)CC1`, the Potency was 17.3 µM (active).

For `Cc1sc(C2C(C#N)=C(N)N(c3cccc(Cl)c3)C3=C2C(=O)CCC3)cc1CN1CCOCC1` (stereo unspecified), the Potency entry was “inactive”.

As for `COc1ccccc1-c1cc(C(F)(F)F)nc(S(=O)(=O)CCCC(=O)Nc2ccc(F)cc2F)n1`, the Potency is 15.3 µM (active).
